Only some compounds are listed: those with a hit (about 8.2% of all), similar ones and a draw of the others.
ELG1 DNA repair: blocks ELG1-dependent DNA repair in HEK293T cells; HEK293T ELG1-luciferase reporter, luminescence, 16 h; DNA damage induced by 5-fluorouridine; Potency, µM (series often up to 46.1 µM), for inactives: at the highest dose activity change, negative = inhibition, hits mostly inhibitors; hit rate 2.3% among 330,000; note: % is set by controls: 0 for no effect and ±100 for the full control effect; nearly all actives have a fitted effect of over 55% in size
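Cells (2,000 per well) received 5-fluorouridine plus test compound or DMSO and were incubated 16 hr at 37 °C, 5% CO2. Luciferase activity was read by luminescence 30 min after ONE-Glo addition; signal suppression marked inhibition of damage-induced ELG1 function.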
MCF10A rerep: DNA re-replication induction in MCF 10a cells. MCF 10A DNA re-replication, Hoechst nuclear intensity, 48 h. Potency, µM (series often up to 46.1 µM), for inactives: top-dose activity, positive = re-replication, hits mostly activators. hit rate 2.9% among 350,000; note: % of control where 0% means no effect; nearly all actives have a fitted effect of over 50% in size
SW480 rerep: DNA re-replication induction in SW480 cells | hit rate 1.8% among 340,000 | SW480 DNA re-replication, Hoechst DNA content imaging, 48 h | Potency, µM (series often up to 46.1 µM), for inactives: at the highest dose re-replication activation, most hits filed as activators; note: % of control where 0% means no effect; nearly all actives have a fitted effect of over 55% in size
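Image-based read-out: total Hoechst fluorescence of nuclei (405 nm excitation, 500-530 nm emission), with hits raising the fraction of high-intensity nuclei. SW480 colon cells incubated 48 hr with compounds at 37 C.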
KB-3-1 tox: KB-3-1 parental cell cytotoxicity; hit rate 1.4% among 400,000; Potency, µM (highest dose often 46.1 µM), hits mostly cytotoxic; AID 1347075; KB-3-1 viability, CellTiter-Glo ATP luminescence, 72 h; note: % is set by controls: 0 for no effect and ±100 for the full control effect; nearly all actives have a fitted effect of over 60% in size
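Luminescent ATP read-out (CellTiter-Glo) measures survival of drug-naive KB-3-1 cells after 72 h compound exposure at 37 °C. Titration series was screened from lowest to highest concentration, with DMSO vehicle plates as background controls.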
KB-V1 cytotox: KB-V1 MDR subline cytotoxicity; AID 1347076; Potency, µM (doses to about 46.1 µM), hits mostly cytotoxic; hit rate 3.4% among 400,000; KB-V1 MDR cells viability, CellTiter-Glo, 72 h; note: % is set by controls: 0 for no effect and ±100 for the full control effect; nearly all actives have a fitted effect of over 60% in size
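In this primary screen, KB-V1 cells overexpressing P-gp are incubated with library compounds (lowest to highest concentration) for 72 h at 37 degrees C before a luminescent ATP viability read.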
* hit, by the source's call; i = inactive; ? = inconclusive; · = no result shown; [ ] = dose if it differs, or a comment. Calls come from the whole dose curve; as a rule, active = well fitted curve in the direction sought with a large enough effect; inconclusive = small, poorly fitted or top-dose-only effect, or another doubt; inactive = no such curve, though single readings can be large; an effect the other way counts as inactive or inconclusive. Potency is the fitted concentration of half-maximal effect.

SMILES	ELG1 DNA repair	MCF10A rerep	SW480 rerep	KB-3-1 tox	KB-V1 cytotox
C=C(C(=O)c1ccccc1)C(C)C(=C)C(=O)c1ccccc1	21µM*	2.9µM*	7.3µM*	?	3.3µM*
CC(/C=N\NC(=O)Cn1c(C)nc2ccccc21)=C\c1ccccc1	3%	15%	-1%	18µM*	?
O=C(NCc1ccc(F)cc1)c1cc(C2CCCN(C(=O)C3CCCCC3)C2)on1 (stereo not drawn)	·	·	·	i	i
O=C(Nc1cccc(Cl)c1)ON1CCCCC1	·	·	·	i	?
COCCCNC(=O)Cn1cc(/C=C(\C#N)C(=O)NC2CC2)c2ccccc21	-2%	8%	2%	i	i
CC(CCc1ccccc1)NC(=O)C1CCN(S(=O)(=O)N2CCOCC2)CC1 (stereo not drawn)	2%	?	-3%	i	21µM*
CSc1ncccc1C(=O)Nc1ccccc1N1CCOCC1	0%	1%	-11%	i	21µM*
c1ccc(SC23CCCCN(CCC2)C32OCCO2)cc1 (stereo not drawn)	·	·	·	i	i
Cc1nn(Cc2ccc(Cl)cc2)c(C)c1NC(=O)c1cc(-c2ccco2)on1	?	23µM*	4%	i	i
CCc1nnc(NC(=O)CSc2ccc(-c3ccc(-n4cccn4)cc3)nn2)s1	?	?	-3%	i	i
O=C(Nc1ccc(Cl)c(Cl)c1)Nc1cc(C(=O)NC2CC2)ccc1Cl	26µM*	·	·	·	·
Cc1noc(C)c1NC(=O)Nc1cccc2c1O[C@H](CN(C)C(=O)Nc1ccc(C(F)(F)F)cc1)[C@@H](C)CN([C@H](C)CO)C2=O	?	-4%	14%	i	i
Cc1ccc(S(=O)(=O)N2CC3(C)CN(S(=O)(=O)c4ccc(C)cc4)CC(C)(C2)C3=O)cc1	9%	6%	7%	i	0.73µM*
c1ccc2c(-c3cccc4nccn34)cncc2c1	·	·	·	i	i
CC1=C(C)/C(=N\OS(=O)(=O)c2ccc(C)cc2)C=CC1=O	?	?	5.2µM*	?	?
O=c1c2c(nc3c(-c4ccc(Cl)cc4)c[nH]n13)CCCC2	10µM*	2%	19%[9.22 µM]	?	i
COc1cc(C#Cc2c(-c3ccccc3)n(C)c3ccccc23)cc(OC)c1	4%	?	13%	i	i
O=C1C=C(c2ccccc2)C(=O)N1Nc1ccccc1	?	?	?	?	i
CCCCC(=O)NC(c1ccco1)c1cc(Cl)c2cccnc2c1O (stereo not drawn)	15%	26%	?	?	?
Cc1cccc(OCCCCn2nnc3sc4c(c3c2=O)CCC(C)C4)c1 (stereo not drawn)	·	·	·	i	i
N#Cc1ccc(CSc2nnc(-c3ccccc3)n2Cc2ccco2)cc1	-7%	?	-1%	i	3.7µM*
CCCCOc1ccc(-c2nonc2NC(=O)c2ccco2)cc1	·	·	·	i	i
CC(=O)Nc1cccc(NC(=O)CSc2nc3c(=O)n(C)c(=O)n(C)c3n2C)c1	3%	0%	?	i	i
COc1ccc(NS(=O)(=O)c2cc([N+](=O)[O-])ccc2N/N=C/c2c(C)[nH]c3ccccc23)cc1	·	9.2µM*	15%	i	i
COc1ccc(C(CNC(=O)CCNS(=O)(=O)c2ccc(Br)cc2)N2CCCC2)cc1 (stereo not drawn)	?	0%	-10%	i	?
SMILES	ELG1 DNA repair	MCF10A rerep	SW480 rerep	KB-3-1 tox	KB-V1 cytotox
COc1cccc(C(C)(O)c2nc(-c3cnn(C)c3)cs2)c1 (stereo not drawn)	·	·	·	i	?
COc1ccc2oc(C(=O)OCC(=O)N3CCCCC3C)c(C)c2c1 (stereo not drawn)	17%	1%	-4%	i	21µM*
CCC(C)NC(=O)c1ccccc1NC(=O)c1ccc(CSc2ccc(C)cc2)cc1 (stereo not drawn)	5%	17%	-14%	i	i
COc1cccc(OCc2cc(C3Nc4ccccc4C(=O)N3Cc3ccco3)ccc2OC)c1 (stereo not drawn)	?	19%	1%	i	4.1µM*
CCN1CCN(C(c2ccc(C)cc2)c2sc3nc(-c4ccco4)nn3c2O)CC1 (stereo not drawn)	·	·	·	i	i
N#Cc1cnc2nc1NCCCCCCC2	·	·	·	?	5.2µM*
COc1ccc(N(CC(=O)NCc2ccco2)C(=O)CCC(=O)Nc2nccs2)c(OC)c1	-13%	-18%	-12%	i	i
